Cycloheximide cs – affects cycloheximide protein synthesis inhibition readout, counter-screen; cell reporter, cycloheximide protein synthesis inhibition counterscreen; max response, %; 300,000 compounds, 12% hits; AID 2314; in the data active means max response mostly above about 13%, no sharp cut-off; inactive means mostly below about 14%; further: read at 38.3 µM for the half of the compounds with a filed dose; 0% is about no effect
LmPK inhibitor – LmPK (Leishmania mexicana) enzyme inhibition; Q27686; purified LmPK, Kinase-Glo ATP luminescence, 1 h; Potency, µM (series often up to 57.5 µM), for the others: top-dose activity change, negative = inhibition, actives largely listed as inhibitors; 290,000 compounds, 0.37% hits; AID 1721; further: potency means the concentration at half of the fitted maximal effect; on the % scale 0 is the no-effect control and ±100 the full control effect
Target sequence (Q27686 whole entry, looked up): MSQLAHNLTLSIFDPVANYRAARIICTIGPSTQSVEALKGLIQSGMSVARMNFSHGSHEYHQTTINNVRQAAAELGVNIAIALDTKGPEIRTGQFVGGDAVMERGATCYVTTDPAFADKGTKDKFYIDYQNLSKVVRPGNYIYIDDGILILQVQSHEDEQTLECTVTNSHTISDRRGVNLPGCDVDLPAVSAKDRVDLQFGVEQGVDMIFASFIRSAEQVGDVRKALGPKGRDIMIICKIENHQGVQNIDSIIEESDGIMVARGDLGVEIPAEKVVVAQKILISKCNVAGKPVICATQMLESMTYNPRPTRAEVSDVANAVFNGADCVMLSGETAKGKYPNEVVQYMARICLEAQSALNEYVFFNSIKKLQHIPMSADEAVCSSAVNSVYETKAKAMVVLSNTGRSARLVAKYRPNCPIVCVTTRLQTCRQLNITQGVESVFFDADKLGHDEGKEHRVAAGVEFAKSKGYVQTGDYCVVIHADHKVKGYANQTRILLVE
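Purified LmPK (0.1 nM) with 0.5 mM PEP and 0.1 mM ADP in imidazole buffer pH 7.2 with MgCl2/KCl, 1 h at room temperature. ATP formed was read by luciferase luminescence and normalized to no-enzyme and uninhibited controls.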
TbPYK inhibitor – T. brucei pyruvate kinase inhibition. Q57TT1. TbPYK enzyme, Kinase-Glo Plus ATP luminescence, 45 min. Potency, µM (doses to about 76.8 µM), inactives show top-dose activity, negative = inhibition, hits mostly inhibitors. 410,000 compounds, 0.12% hits; further: potency means the concentration at half of the fitted maximal effect; on the % scale 0 is the no-effect control and ±100 the full control effect; nearly all actives have a fitted effect of over 50% in size
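Assay buffer: 50 mM TEA pH 7.2, 100 mM KCl, 10 mM MgCl2, 0.05% BSA, 0.01% Tween-20. Pyruvate kinase from T. brucei plus substrate met compound, then ADP (130 uM final). Luminescence was read post 45 min RT.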
RE007 growth inh – less growth of the S. pombe RE007 Vpr strain; S. pombe RE007 Vpr strain, BacTiter-Glo ATP luminescence, 24 h; Potency, µM (doses to about 92.2 µM), without a hit: at the top dose activity change, negative = less growth, usual class: inhibitors; 360,000 compounds, 0.21% hits; AID 651644; active means well fitted falling curve with a large enough effect; inconclusive means small, poorly fitted or top-dose-only effect; inactive means no such curve, though single readings can be large or run the other way; further: potency means the concentration at half of the fitted maximal effect; on the % scale 0 is the no-effect control and ±100 the full control effect; nearly all actives have a fitted effect of over 50% in size
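Fission yeast RE007 carrying one integrated HIV-1 vpr copy, seeded at OD 0.01 in PMG+AL medium with 23 nL pinned compound. Grown 24 h at 30 degrees; viability read by BacTiter-Glo luminescence after 5 min.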
Shiga inhibitor – Shiga toxin inhibition; Vero cells, Shiga toxin protein synthesis inhibition reporter; inhibition, % at 38.7 µM; 290,000 compounds, 9.2% hits; AID 2315; in the data active means inhibition mostly above about 28%, no sharp cut-off; inactive means mostly below about 43%; further: 0% is about no effect
FBPA Giardia inh – Giardia lamblia aldolase inhibition; A8B2U2; purified Giardia FBPA; Potency, µM (titrated, usually from 59.6 µM), without a hit: top-dose activity, negative = inhibition, most hits filed as inhibitors; 290,000 compounds, 0.71% hits; AID 2451; further: potency means the concentration at half of the fitted maximal effect; on the % scale 0 is the no-effect control and ±100 the full control effect; nearly all actives have a fitted effect of over 55% in size
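Giardia FBPA (40 nM reagent) was preincubated 10 min at RT with compound (up to 57.5 uM final), then substrate plus GAPDH/TPI/NAD/arsenate coupling system with diaphorase/resazurin was added; resorufin fluorescence (525/598 nm) was read after 20 min.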
Numbers without * were called inactive; ? = inconclusive; nt = not tested or not shown; + = active, no number; [ ] = dose if it differs, or a comment. The sample as a whole holds a higher share of hits than the screen did. Unless noted, the call rests on the fitted dose curve; in most records, active means well fitted curve in the direction sought with a large enough effect; inconclusive means small, poorly fitted or top-dose-only effect, or another doubt; inactive means no such curve, though single readings can be large; an effect the other way counts as inactive or inconclusive.

SMILES	Cycloheximide cs	LmPK inhibitor	TbPYK inhibitor	RE007 growth inh	Shiga inhibitor	FBPA Giardia inh
CC1CCN(C(CC(=O)c2ccccc2)C(=O)c2ccccc2)CC1 (configuration not stated)	nt	nt	20µM*	4.47µM*	nt	nt
COc1cccc(C(=O)Oc2ccc3ccc(O)cc3c2)c1	38.5*	8.8%	-3.3%	-13.6%	nt	3.0%
Clc1ccc(N=c2ssnc2Cl)cc1	11.5	-0.1%	25.1µM*	?	39.7*	?
O=C(Cn1nnc2ccccc21)c1ccc(Cl)cc1	40.5*	-2.8%	-1.4%	-0.6%	54.4*	5.7%
O=C(Nc1cccc(Cl)c1)Nc1ccc(Br)cc1F	18.9*	1.4%	2.7%	5.7%	67.0*	-1.2%
CCOC(=O)N1CCN(C(=O)CCCOc2ccccc2)CC1	28.8*	0.0%	-21.1%	-15.2%	112.9*	1.7%
COc1ccc(-c2noc(COC(=O)c3ccco3)n2)cc1OC	nt	nt	0.2%	?	nt	nt
COc1cc(C(N)=O)ccc1OCc1ccccc1	24.0	-0.8%	0.1%	-13.9%	84.9	-1.0%
Cc1ccc(C)c(CN2C(=O)C3(c4ccccc42)N(c2ccc(Cl)cc2)C(=O)CS3(=O)=O)c1 (configuration not stated)	nt	nt	-3.0%	nt	nt	nt
CCOC(=O)Cn1cnc2c(cnn2-c2ccc(Cl)cc2)c1=O	35.7*	3.3%	5.2%	-12.7%	36.3	5.0%
Cc1ccc2c(c1)Sc1c(ccc3ccccc13)N2	53.5*	-0.4%	-11.4%	-5.5%	84.6*	?
CS(=O)(=O)c1ccc2nc(NC(=O)c3ccccc3Br)sc2c1	37.3*	-5.1%	-3.3%	0.6%	70.2*	-14.0%
Cn1cc(S(=O)(=O)N2CCOCC2)cc1C(=O)Nc1cccc(Cl)c1	1.0	0.6%	-2.6%	9.1%	-0.6	4.3%
C/C(=N/NC(=O)c1ccccn1)c1ccncc1	36.0*	-7.3%	-0.2%	-9.4%	91.7*	-5.8%
N/C(=N\OC(=O)c1cccc2ccccc12)c1cccnc1	42.0*	-4.2%	-6.2%	-1.3%	93.6*	-9.9%
Cc1cc(/C=C2\C(=O)NC(=O)N(Cc3ccco3)C2=O)c(C)n1-c1ccc(O)cc1	17.4*	6.7%	-9.5%	-3.8%	14.8	4.9%
Cc1cccc(C)c1NC(=O)c1oc2c(c1C)-c1nn(Cc3ccccc3)cc1CC2	nt	nt	-0.5%	nt	nt	nt
C=C1CCN(C(Cc2ccccc2)C(=O)NC2CCN(Cc3ccccc3)CC2)S(=O)(=O)c2ccccc21 (configuration not stated)	2.4	nt	nt	nt	-5.0	4.5%
O=C1NC(=Nc2ccccc2)S/C1=C\c1ccccc1	19.2*	-7.5%	1.5%	2.3%	nt	-14.8%
CN1CC[C@]23c4c5ccc(O)c4OC2C(O)CCC3[C@H]1C5 (some centres not stated)	nt	nt	0.0%[157 µM]	nt	nt	nt
Fc1ccc(N=c2ssnc2Cl)c(F)c1	19.0*	-26.3%	14.1µM*	-13.8%	42.8	?
CCS(=O)(=O)c1ccc2oc(Nc3cc(Cl)ccc3OC)nc2c1	1.7	-3.4%	2.9%	-7.4%	-16.4	7.9%
CCc1cc(C(=O)Nc2ccc(C)cc2Br)cs1	57.3*	-8.7%	1.6%	-24.4%	71.5*	-14.9%
Cn1nnc2cc(C(=O)Nc3ccccc3F)ccc21	31.4*	-0.2%	-6.2%	1.7%	54.7*	3.9%
COc1cccc(C2C(C(=O)c3cccs3)=C(O)C(=O)N2CCN(C)C)c1OC (configuration not stated)	3.8	-1.8%	0.3%	-4.7%	1.2	-5.1%
SMILES	Cycloheximide cs	LmPK inhibitor	TbPYK inhibitor	RE007 growth inh	Shiga inhibitor	FBPA Giardia inh
CCc1ccc(Nc2cc(=O)n(C3CCCCC3)c(=O)[nH]2)cc1	30.2*	2.8%	0.6%	1.7%	86.5*	-4.9%
NNC(=O)c1ccc(Cn2cc(Br)c(N)n2)cc1	11.8*	-5.1%	-6.8%	1.6%	18.0	-3.8%
CCCOC(=O)c1ccc(NC(=O)Cc2csc(C)n2)cc1	nt	nt	2.4%	nt	nt	nt
COc1ccc(-c2nnc(-c3cc4c(ccc5ccccc54)oc3=O)o2)cc1	1.3	-2.3%	-14.2%	2.1%	-6.2	5.4%
N#CCC(=O)N/N=C/c1cc([N+](=O)[O-])ccc1N1CCCC1	33.1	1.4%	7.6%	0.0%	46.7*	0.6%
Cn1cc(Br)c(C(=O)NNC(=O)c2ccccc2)n1	1.2	-6.5%	-6.0%	7.8%	-1.2	0.1%

Screening results: PubChem BioAssay, National Center for Advancing Translational Sciences (NCATS)
